The full list was thinned out, with hits kept by preference.
HT1080-NT tox – kills 2HG-producing HT-1080-NT fibrosarcoma cells; HT-1080-NT fibrosarcoma viability, CellTiter-Glo ATP luminescence, 48 h; Potency, µM (top dose mostly 46.1 µM), for the others: at the top dose activity, negative = less viability, actives largely listed as cytotoxic; 360,000 compounds, 1.6% hits;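 also: NT is the 2HG producing partner of a matched IDH1 knockdown line; potency is read from the fitted curve at half-maximal effect; 0% = DMSO-treated cells and -100% = media-only wells without cells; nearly all actives have a fitted effect of over 55% in size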
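A 48-hour cytotoxicity screen used HT-1080-NT cells plated 2 hours before compound delivery. ATP-based CellTiter-Glo luminescence measured viability, normalized to DMSO and no-cell controls.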
IL1B secr inh – inhibitors of inflammasome signaling (IL-1 beta secretion) | activity change, % at 57.5 µM | 360,000 compounds, 4.7% hits | THP-1 LPS/ATP IL-1B secretion, AlphaLISA, 16 h; stronger effect = lower value | AID 743279; in the data active = activity change below about -50%; inconclusive = mostly about -30% to -49%
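THP-1 cells pretreated 1 hr with compounds (up to 57.5 uM final), then stimulated with LPS (250 ng/mL final) plus ATP (1.25 mM final); secreted IL-1B measured by AlphaLISA after 16 hr, decreased signal indicating inhibition.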
DT40 TDP1 no CPT – qHTS for Inhibitors of human tyrosyl-DNA phosphodiesterase 1 (TDP1): qHTS in cells in absence of CPT | AID 686978, 2013 | Potency, µM (doses to about 46.2 µM), without a hit: at the top dose activity change, negative = growth inhibition, usual class: inhibitors | DT40 Tdp1-/- hTDP1 cells, no CPT, ATP luminescence, 48 h | 420,000 compounds, 15% hits; also: potency is read from the fitted curve at half-maximal effect; nearly all actives have a fitted effect of over 55% in size
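Stably hTDP1-transfected Tdp1-null chicken DT40 cells were treated with library compounds minus camptothecin and grown for at least 48 hr at 37 °C, after which cellular ATP was quantified by luminescence.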
TDP1 cell CPT – growth inhibition of DT40 Tdp1-/-;hTDP1 cells with camptothecin (screen for TDP1 inhibitors) | chicken DT40 Tdp1-/-;hTDP1 cells + 20 nM CPT, ATP luminescence, 48 h | Potency, µM (top dose mostly 46.2 µM), for inactives: at the top dose activity change, negative = growth inhibition, actives largely listed as inhibitors | 420,000 compounds, 12% hits | AID 686979; also: potency is read from the fitted curve at half-maximal effect; nearly all actives have a fitted effect of over 55% in size
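Chicken DT40 Tdp1-/- cells stably complemented with human TDP1 were seeded at 400 cells/well in medium containing 20 nM camptothecin, exposed to pin-transferred compounds, and grown at 37 °C for at least 48 hr. Viability was read as ATP luminescence.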
HT1080 IDH1KD tx – toxicity to HT-1080 IDH1 knockdown cells (counter line); HT-1080 IDH1 knockdown viability, ATP luminescence, 48 h; Potency, µM (titrated, usually from 46.1 µM), inactives show at the top dose activity, negative = toxicity, usual class: cytotoxic; 360,000 compounds, 2% hits;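 also: potency is read from the fitted curve at half-maximal effect; 0% = DMSO wells and -100% = cell-free medium wells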
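IDH1KD HT-1080 cells, 750/well, RPMI + 5% FBS; compound pinned after 2 h settling; 48 h, 37 °C; CellTiter-Glo luminescence; % activity normalised to DMSO and no-cell wells; curves fitted, classed by r2 and efficacy.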
12-LOX inh – inhibitors of human 12S-lipoxygenase ALOX12; P18054; purified 12hLO, xylenol orange hydroperoxide absorbance; Potency, µM (series often up to 108 µM), inactives show at the highest dose activity change, negative = inhibition, most hits filed as inhibitors; 580,000 compounds, 1.1% hits; AID 1671190; also: potency is read from the fitted curve at half-maximal effect
Target sequence (P18054 whole entry, looked up): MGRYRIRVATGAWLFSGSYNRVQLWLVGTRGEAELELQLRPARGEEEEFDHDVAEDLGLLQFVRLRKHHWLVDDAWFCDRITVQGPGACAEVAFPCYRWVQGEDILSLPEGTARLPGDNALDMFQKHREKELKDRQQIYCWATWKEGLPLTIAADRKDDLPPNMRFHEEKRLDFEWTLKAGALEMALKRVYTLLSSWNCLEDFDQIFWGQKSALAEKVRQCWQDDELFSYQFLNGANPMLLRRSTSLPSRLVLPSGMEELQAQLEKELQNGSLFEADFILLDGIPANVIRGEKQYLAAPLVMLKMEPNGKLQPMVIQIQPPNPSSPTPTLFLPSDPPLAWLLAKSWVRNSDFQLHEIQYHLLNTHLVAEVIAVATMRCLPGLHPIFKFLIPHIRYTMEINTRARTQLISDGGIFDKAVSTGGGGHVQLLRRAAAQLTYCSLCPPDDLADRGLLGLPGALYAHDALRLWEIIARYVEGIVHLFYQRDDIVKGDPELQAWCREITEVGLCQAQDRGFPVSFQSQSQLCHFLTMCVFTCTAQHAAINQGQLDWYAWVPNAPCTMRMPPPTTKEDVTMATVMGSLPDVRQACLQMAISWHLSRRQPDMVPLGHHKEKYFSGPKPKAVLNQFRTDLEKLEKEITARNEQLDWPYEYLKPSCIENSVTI
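Purified human 12hLO at 150 nM in 25 mM Hepes, 0.01% Triton X-100, pH 7.0, preincubated 15 min at room temperature with compound. Reaction started with 40 uM arachidonic acid, 30 min at room temperature. Hydroperoxide measured by Fe-xylenol orange, 573/405 nm absorbance ratio.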
* marks the source's active call; other numbers are inactive results; i = inactive; u = inconclusive; x = no result shown; [ ] = dose if it differs, or a comment. Unless noted, calls follow the shape of the dose curve; as a rule, active = well fitted curve in the direction sought with a large enough effect; inconclusive = small, poorly fitted or top-dose-only effect, or another doubt; inactive = no such curve, though single readings can be large; an effect the other way counts as inactive or inconclusive. Unless noted, % is scaled to controls: 0 for no effect and ±100 for the full control effect.

SMILES | HT1080-NT tox | IL1B secr inh | DT40 TDP1 no CPT | TDP1 cell CPT | HT1080 IDH1KD tx | 12-LOX inh
CCCCCn1c(Sc2ncccn2)nc2c1c(=O)[nH]c(=O)n2C | -16% | 14 | u | -4% | -9% | 0%
CC(=O)c1ccc(OCc2ccc(C(=O)c3ccccc3)cc2)cc1 | -30% | -61* | 8.2µM* | 10µM* | -24% | 34%
CN(C)CCN(C(=O)c1ccc2ccccc2c1)c1nc2ccc(F)cc2s1 | 3% | -19 | -21% | -19% | -1% | x
CCCCc1nn2c(=O)cc(COC(=O)c3ccco3)nc2s1 | x | x | -2% | -17% | x | -26%
COc1cc(OC)c(N(C)C(=O)c2sc3nc4n(c(=O)c3c2C)CCCC4)cc1Cl | x | x | 16µM* | u | x | -4%
Cc1ccc(CN2C(=O)CCC2C(=O)NC(C)C)cc1 (stereo not given) | 13% | 4 | -4% | 10% | 7% | 8%
O=C(Cc1cccc(F)c1)N1CCC2(CC1)CN(c1ncccn1)CC2CO (stereo not given) | x | x | x | x | x | 20%
COc1ccc(-c2nc(Cn3c(SCc4cccc(F)c4)nc4cccnc43)c(C)o2)cc1 | x | x | u | u | x | -2%
O=C(NCc1ccco1)c1cc(S(=O)(=O)N2CCCC2)ccc1Cl | -1% | 9 | 27% | -25% | -3% | 452%
O=C(NCCC(=O)N1CCN(c2ccc(F)cc2)CC1)c1ccco1 | -10% | -3 | -27% | -10% | -11% | -1%
COc1cc(/C=N/Nc2nncn2/N=C/c2ccc(O)c(OC)c2)ccc1O | 21µM* | 17 | u | u | 15µM* | 8%
Cn1c(O)c(/C=N/NC(=O)c2cc3ccccc3cc2O)c2ccccc21 | 16µM* | 83 | 15µM* | 16µM* | u | 0%
Cc1cc(C)c2c(n1)nn1c(C)c(CCC(=O)NCc3ccccc3Cl)c(C)nc21 | x | x | -18% | 4% | x | -26%
O=C(COC(=O)C1CCC(=O)N1)Nc1ccccc1OC(F)F (stereo not given) | 13% | 0 | 20% | 20% | 20% | -25%
COc1cc(OC)c(NC(=O)C(C)n2nc(-c3ccccc3)c3c(c2=O)CCCC3)cc1Cl (stereo not given) | x | x | x | x | x | -8%
Cc1ccccc1NC(=O)c1cc2c(C)nc3ccccc3c2o1 | 11% | -17 | 23µM* | u | 11% | -5%
O=[N+]([O-])c1ccc(C=C2c3ccccc3-c3ccccc32)cc1 | x | x | 18µM* | -24% | x | x
COc1ccc(S(=O)(=O)NCc2ccc(C(=O)N3CCN(c4ccccn4)CC3)cc2)cc1 | -8% | -4 | u | 8.9µM* | -5% | u
O=C(NNC(=S)NC(=O)c1ccccc1[N+](=O)[O-])c1ccc(Cl)cc1Cl | -18% | 21 | u | u | -7% | u
CCC(CC)=C(C#N)C(=O)NC1CC1 | x | x | x | x | x | 49%
CC1(c2cccnc2)N(CC2CC2)C(=O)OC12CCN(C(=O)c1cccc(O)c1)CC2 (stereo not given) | x | x | x | x | x | 15%[176 µM]
O=C(CC1C(=O)OCCN1Cc1ccccc1)Nc1ccc(Cl)cc1Cl (stereo not given) | x | x | x | x | x | -17%
CCc1cc(=O)oc2c3c(cc(OCC(=O)NCc4ccccn4)c12)OC(C)(C)CC3 | 0% | -22 | u | 23µM* | -3% | 9%
Cc1cc(C)c2nc(SCC(=O)NCC3CCCO3)c(C#N)cc2c1 (stereo not given) | 20% | -51* | -9% | 8% | 19% | -16%
COC(=O)c1ccc(NCc2cc(O)ccc2O)cc1O | u | -104* | 3.3µM* | 5.2µM* | u | 5µM*
SMILES | HT1080-NT tox | IL1B secr inh | DT40 TDP1 no CPT | TDP1 cell CPT | HT1080 IDH1KD tx | 12-LOX inh
CCCCCc1c(-c2cccc(OC)c2)ncn1CCc1ccccc1OC | 21µM* | -86* | 7.3µM* | 8.2µM* | u | -66%
COc1ccccc1N1CCN(C(=O)CCc2ccc(S(=O)(=O)NC(C)C)cc2)CC1 | 5% | 27 | 18µM* | u | -2% | 4%
CCOc1ccc(C2C(=O)N(C3CCCCC3)CC(=O)N2CCc2ccccc2)cc1OC (stereo not given) | x | x | u | u | x | -18%
CCOC(=O)c1c(C)[nH]c(C(=O)NNC(=O)c2ccccc2F)c1C | 12% | 0 | 2% | -1% | 22% | -4%
CC/C=C/C(=O)N1CC2(CC(c3cccc(NC(=O)CCCCC)c3)=NO2)C[C@H]1C(N)=O (stereo not given in full) | 0% | -7 | 0% | 6% | 2% | -3%
COCOc1cccc(CN2CCC2(C)C(=O)Nc2ccc(C)c(O)c2)c1 (stereo not given) | -20% | -15 | 18µM* | 26µM* | u | -10%
COc1ccc(NC(=O)CSc2ccc(-c3ccco3)nn2)cc1OC | -10% | i | 10µM* | 16µM* | 0% | 5%
CCOc1ccc(NC(=O)CN(C)C(=O)c2cc(-c3ccncc3)nc3ccccc23)cc1OCC | -12% | -11 | 16µM* | u | 1% | u
O=C(CSc1ncn[nH]1)N1N=C2/C(=C/c3ccco3)CCCC2C1c1ccco1 (stereo not given) | u | -60* | u | u | u | -22%
CC(C)CN(C)C(=O)CCc1nnc(Cc2ccc(-c3ccccc3)cc2)o1 | -16% | 12 | 12µM* | u | -5% | -1%
CCOc1ccc(CCNC(=O)C2CCCN(S(=O)(=O)N(C)c3ccc(F)cc3)C2)cc1 (stereo not given) | x | x | 21µM* | 21µM* | x | -14%
CC(=O)Nc1ccc(NC(=O)Cn2cnc3c(cnn3C(C)(C)C)c2=O)cc1 | 12% | -21 | -11% | -11% | -2% | 128%
COc1ccc(-c2cc(N3CCC(NC(=O)c4ccc(OC)cc4C)CC3)n[nH]2)cc1 | x | x | x | x | x | 20%
COc1ccc(-c2ccc3c(c2)S(=O)(=O)c2cccc(C(=O)N4CCN(c5ccc(Cl)cn5)CC4)c2C3=O)cc1OC | 5% | 61 | u | -5% | -3% | -17%
COc1ccc(-n2cc(CNCC3CCOCC3)c(-c3cccc(F)c3)n2)cc1 | u | -56* | 16µM* | u | -28% | -12%
CSc1cccc(NC(=O)N[C@H]2CO[C@H]3[C@@H]2OC[C@H]3O)c1 | x | x | x | x | x | 15%[176 µM]
CCNc1ccc(S(=O)(=O)N(C)C)cc1NCC(=O)Nc1ccccc1F | 8% | 8 | u | -11% | 4% | -7%

Bioassay records: PubChem, National Center for Advancing Translational Sciences (NCATS)
